From PubChem
SRC3 inh = inhibitors of human steroid receptor coactivator 3 (SRC3); inhibition, % at 3.6 µM; 0.17% of 360,000 active; HEK293 GAL4-SRC3 luciferase reporter, luminescence;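 active = inhibition above a per-campaign cutoff, the mean of all compounds plus 3 SD, cut at about 60% in these data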;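 also: 0% = DMSO-treated cells and 100% = gossypol-treated cells at 36 µM; higher means less SRC3-driven luciferase light from the GAL4 reporter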
Target sequence (Q9Y6Q9 whole entry, looked up, the tested form may be a part): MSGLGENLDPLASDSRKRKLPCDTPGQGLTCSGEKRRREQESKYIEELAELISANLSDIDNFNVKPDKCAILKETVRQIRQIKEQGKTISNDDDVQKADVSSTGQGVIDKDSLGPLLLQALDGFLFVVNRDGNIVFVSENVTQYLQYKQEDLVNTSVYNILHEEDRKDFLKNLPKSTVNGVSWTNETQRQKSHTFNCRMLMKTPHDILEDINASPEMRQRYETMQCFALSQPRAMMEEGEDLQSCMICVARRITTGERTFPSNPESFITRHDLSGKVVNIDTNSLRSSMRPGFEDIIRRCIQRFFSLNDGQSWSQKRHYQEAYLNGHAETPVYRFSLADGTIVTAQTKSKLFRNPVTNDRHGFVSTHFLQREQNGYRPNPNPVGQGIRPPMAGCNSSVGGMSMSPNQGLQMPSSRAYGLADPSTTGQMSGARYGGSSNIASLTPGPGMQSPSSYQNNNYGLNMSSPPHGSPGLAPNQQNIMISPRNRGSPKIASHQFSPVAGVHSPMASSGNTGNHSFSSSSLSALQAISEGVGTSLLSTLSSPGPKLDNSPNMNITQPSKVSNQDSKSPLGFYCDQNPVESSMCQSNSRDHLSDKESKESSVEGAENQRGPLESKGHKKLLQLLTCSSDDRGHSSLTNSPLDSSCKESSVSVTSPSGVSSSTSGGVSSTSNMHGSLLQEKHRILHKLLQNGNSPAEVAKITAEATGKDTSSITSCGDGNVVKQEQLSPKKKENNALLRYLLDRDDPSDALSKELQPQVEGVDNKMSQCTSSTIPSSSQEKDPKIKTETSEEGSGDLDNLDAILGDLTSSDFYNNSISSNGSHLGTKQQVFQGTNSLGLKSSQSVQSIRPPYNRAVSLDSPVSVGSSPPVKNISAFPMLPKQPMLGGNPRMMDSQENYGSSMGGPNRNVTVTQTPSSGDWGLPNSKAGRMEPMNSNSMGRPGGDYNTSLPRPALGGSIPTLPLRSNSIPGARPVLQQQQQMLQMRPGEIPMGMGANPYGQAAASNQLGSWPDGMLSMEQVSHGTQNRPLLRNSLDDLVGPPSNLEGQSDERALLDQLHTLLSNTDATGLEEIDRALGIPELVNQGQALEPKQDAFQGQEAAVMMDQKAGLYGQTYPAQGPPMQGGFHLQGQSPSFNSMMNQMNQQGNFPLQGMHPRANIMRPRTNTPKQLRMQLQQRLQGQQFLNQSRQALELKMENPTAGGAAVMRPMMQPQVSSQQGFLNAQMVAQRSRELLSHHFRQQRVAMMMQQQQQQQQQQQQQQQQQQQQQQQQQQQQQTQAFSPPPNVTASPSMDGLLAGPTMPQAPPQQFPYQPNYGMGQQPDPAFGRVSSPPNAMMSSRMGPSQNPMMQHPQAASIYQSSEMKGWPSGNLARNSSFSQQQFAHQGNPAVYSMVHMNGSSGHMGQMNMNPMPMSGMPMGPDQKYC
LRH-1 inv ag = NR5A2 inverse agonism in reporter assay | 0.13% of 360,000 active | O00482 | AID 602396 | HEK293T StAR-luciferase reporter, LRH-1 transfected, 24 h | inhibition, % at 3.6 µM;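 active = inhibition above the mean inhibition of all tested compounds plus 3 SD, cut at about 73% in these data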;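 also: 0% = DMSO wells and 100% = reporter-only cells lacking LRH-1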
COUP-TFII inh = blocks human COUP-TFII nuclear receptor | inhibition, % at 8.6 µM | HEK293T NGFI-A luciferase reporter, luminescence | P24468 | 0.7% of 370,000 active | AID 686940;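 active = inhibition above a per-plate cutoff, mean inhibition of test wells between control levels plus 3 SD, cut at about 38% in these data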;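 also: cells cotransfected with COUP-TFII expression vector driving the NGFI-A reporter; 0% = median of COUP-TF2 test wells and 100% = reporter-only cells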
SRC1 inh = human NCOA1 inhibition | HEK293 GAL4-SRC1 luciferase reporter, luminescence | inhibition, % at 3.6 µM | 0.12% of 360,000 active;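 active = inhibition above the campaign mean plus 3 SD, with each screening campaign given its own cutoff, cut at about 60% in these data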;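 also: 0% = DMSO treated cells and 100% = gossypol at 36 µM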
GalR3 antag = antagonists of human GalR3 | O60755 | HEK293 GalR3-CNG cAMP membrane potential fluorescence; galR3 body fused to GalR1 C-terminus | inhibition, % at 3 µM | 0.44% of 360,000 active;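 active = inhibition above the screen-wide average plus 3 SD, cut at about 13% in these data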;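 also: forskolin and galanin both at EC90 stimulate the cells; cAMP rise reported by CNG channel membrane potential dye signal; 0% = forskolin plus galanin with DMSO and 100% = forskolin alone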
SRC2 inh = human SRC2 (NCOA2) inhibition. AID 651957. HEK293 GAL4-SRC2 luciferase reporter, luminescence. inhibition, % at 9 µM. Q15596. 0.17% of 370,000 active;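 active = inhibition above the mean inhibition of all tested compounds plus 3 SD, set per campaign, cut at about 52% in these data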;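 also: 0% = DMSO treated cells and 100% = cells given Gossypol at 36 µM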
VP16 Luc counter = counter-screen for COUP-TFII antagonists: inhibitors of VP16 | shares compounds with COUP-TFII inh | HEK293 Gal4-VP16 luciferase reporter, luminescence | inhibition, % at 8.5 µM | 25% of 2,500 active; in the data active = inhibition above about 13%
NR2F2 inh conf = confirmation of human COUP-TFII (NR2F2) inhibitors; shares compounds with COUP-TFII inh; HEK293 NGFI-A luciferase reporter, luminescence; inhibition, % at 8.5 µM; 45% of 2,500 active; AID 687008;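 active = mean inhibition over three repeats above a set limit taken from the earlier primary screen, cut at about 38% in these data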;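 also: 100% = cells given the luciferase reporter alone without the COUP-TF2 vector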
Numbers without * were called inactive; x = no result shown; ! = not confirmed by another sample. This is a sample that favours compounds with a hit; in the whole collection about 1.1% have one here.

SMILES	SRC3 inh	LRH-1 inv ag	COUP-TFII inh	SRC1 inh	GalR3 antag	SRC2 inh	VP16 Luc counter	NR2F2 inh conf
CCOc1cc(CNCc2ccncc2)cc(Br)c1OCc1ccc(F)cc1	18.1	24.9	39.5*	-1.2	-3.9	7.2	3.7	7.7
CCn1c(=S)[nH]c2scc(-c3cccs3)c2c1=O	5.8	1.0	-4.3	0.9	2.1	-1.8	x	x
O=[N+]([O-])c1ccc(Cl)c(C2Nc3cccc4cccc(c34)N2)c1	17.2	15.4	41.3*	-26.2	3.4	32.0	1.2	0.2
C#CCOCCOCCOCCNc1nc(N2CCN(C(=O)[C@H]([C@@H](C)CC)n3cc(CCCCN)nn3)CC2)nc(N2CCN(C(=O)[C@H](CCCCN)n3cc(CC(C)O)nn3)CC2)n1 (stereo partly drawn)	-3.0	-0.7	-6.2	-6.3	-3.6	-51.3	x	x
COc1ccc([C@H]2CC(=O)C=C(c3ccnc4ccc(Cl)cc34)C2)cc1	21.7	21.1	68.9*	30.7	7.3	-15.7	11.9	64.9*
Cc1ccc(OCC(=O)c2cc(C)n(-c3ccccc3)c2C)c([N+](=O)[O-])n1	53.1	33.4	53.5*	28.7	0.8	78.4*	-50.3	-8.7
Cn1c(C(=O)O)cc2cc(Oc3ccccc3)ccc21	-5.6	-9.5	5.2	-1.6	-6.7	11.2	x	x
Cc1ccc(NC(=O)C2CCN(S(=O)(=O)c3ccc4c(c3)NC(=O)C(C)S4)CC2)cc1Cl (stereo not drawn)	20.6	0.8	64.4*	13.2	-11.3	18.2	12.6	46.9*
COc1ccc(C2CCC3(CCC(=O)N3CCOC(=O)NCc3ccc(Cl)cc3)CC2)cc1 (stereo not drawn)	x	x	40.1*	x	x	23.0	1.8	16.1
CCOC(=O)N1CCN(C(=O)C[C@H]2C[C@@]3(C(=O)OC)C(=C[C@H](C(C)C)O[C@@H]3C3CC3)N(Cc3ccc(Cl)cc3Cl)C2=O)CC1	x	x	27.7	x	x	24.3	x	x
COc1ccc(CC(=O)Nc2ccc(-c3nnc(-c4ccccc4)o3)cc2)cc1OC	-40.3	-30.0	x	-37.7	x	x	x	x
Cc1cc(OCC(=O)Nc2ccncc2)ccc1Cl	10.5	17.5	19.9	0.1	-6.1	13.1	x	x
Cc1ccc(-c2nn3c(C)nnc3s2)cc1NC(=O)c1ccc(-c2cccc(Cl)c2)o1	5.8	-33.7	56.0*!	2.1	-3.2	-33.1	-6.2	-3.7
Cc1ccc(C)c(-c2nc3cc(N)ccc3o2)c1	-8.2	-17.5	41.6*	-13.6	-2.2	55.1*	0.8	-17.7
CCOc1ccc(-n2c(SCC(=O)c3ccc4ccccc4c3)nnc2-c2ccc(OC)cc2)cc1	x	x	14.3	x	x	13.8	x	x
Cc1ccc(-c2csc(NC(=O)CN3CCOCC3)n2)cc1	5.4	-2.6	-6.7	0.3	-10.1	16.5	x	x
CC(Sc1nnc2c(n1)[nH]c1ccccc12)C(=O)N(C)C1CCCCC1 (stereo not drawn)	1.1	3.9	43.6*	2.5	-4.7	30.6	2.2	34.3
COCc1[nH]nc2c1C(c1ccc3c(c1)OCO3)N(Cc1ccccc1)C2=O (stereo not drawn)	x	x	10.2	x	-6.1	-6.9	x	x
CC(=O)N1c2ccccc2C(C)=NCC1C(=O)NC1CCCCC1 (stereo not drawn)	x	x	2.8	x	x	-3.4	x	x
COc1ccc(S[C@]2(C(=O)N3CCN(c4ncccn4)CC3)CC(=O)N(c3ccccc3)[C@@H]2c2ccc(OC)cc2)cc1	x	x	17.9	x	x	3.4	x	x
O=C(Nc1ccc(F)c(Cl)c1)c1cc(C2CCCCN2C(=O)c2ccc(Cl)cc2)on1 (stereo not drawn)	11.9	-4.3	-6.9	3.5	-8.9	4.0	x	x
CCCCN1CC(COCc2ccccc2)Oc2cccc(NCc3cc(OC)c(OC)c(OC)c3)c2S1(=O)=O (stereo not drawn)	x	x	18.6	x	-2.2	33.4	x	x
COC(=O)c1ccc2nc(Nc3nc4c(F)cc(F)cc4s3)sc2c1	59.7	61.7	66.1*	55.3	-4.3	53.2*	26.1*	81.6*
Cc1ccc(NC(=O)Cn2nnc(-c3ccncc3)n2)cc1C	x	x	1.2	x	x	3.4	x	x
Cc1nc2ccccc2n1Cc1ccccc1	-6.0	9.6	5.1	8.6	-10.7	1.8	x	x
SMILES	SRC3 inh	LRH-1 inv ag	COUP-TFII inh	SRC1 inh	GalR3 antag	SRC2 inh	VP16 Luc counter	NR2F2 inh conf
COc1cc(F)ccc1CN1CCC(C(=O)Nc2ccc(Oc3ccccc3)nc2)CC1	29.3	18.9	39.8*	17.7	-11.2	15.8	2.6	21.4
O=c1[nH][nH]c2c1C(C1CCCCC1)OC(C1CCCCC1)C2 (stereo not drawn)	x	5.0	8.8	x	-6.1	-32.3	x	x
C=CCn1c(C)c(/C=C/c2cc[n+](C)cc2)c2ccccc21	22.5	30.6	56.2*	1.5	7.8	11.3	7.1	33.8
O=C(c1ccc(S(=O)(=O)NCc2ccco2)cc1)N1CCN(Cc2ccccc2)CC1	18.3	-2.4	-8.9	7.3	-3.4	-7.3	x	x
CC(=O)CC[C@@H]1CC[C@]2(CCCN(C(=O)C3CCCCC3)C2)O1	x	x	1.7	x	x	-1.6	x	x
COc1ccc(C(=O)Nc2ccc(Cl)c(S(=O)(=O)N3CCOCC3)c2)cc1	20.0	20.9	58.6*	31.4	-5.2	20.4	-6.2	25.2
COc1ccc([C@H]2CC(=O)C=C(c3ccc(Oc4ccccc4)cc3)C2)cc1OC	-4.0	-2.8	44.2*	-6.5	7.0	40.4	-5.3	12.0
COc1ccc(Cn2cc(CN3[C@H](C)COc4cc(Br)ccc4S3(=O)=O)nn2)cc1	x	x	-7.2	x	x	17.5	x	x
CC(C)(C)c1ccc(C(=O)NC(=S)Nc2nc3c(s2)CCCC3)cc1	38.4	11.3	48.9*	33.6	-2.5	45.2	-24.2	36.9
CCCCCCC(=O)N(O)C1CC(=O)N(c2ccc(Br)cc2)C1=O (stereo not drawn)	3.4	4.9	39.9*	16.4	-3.7	21.7	3.0	51.8*
FC(F)(F)c1nc(-c2ccncc2)ncc1-c1nnnn1-c1ccccc1	6.9	0.7	9.0	3.6	-1.7	-14.0	x	x
O=C(N[C@H]1CCCc2c1cnn2-c1ccc(F)cc1F)c1ccccn1	x	x	-17.7	x	x	x	x	x
CC1=C2NC(N)=[N+](Cc3ccc4c(c3)OCO4)CC2NOC1 (stereo not drawn)	x	x	-21.8	x	x	x	x	x
COc1cccc(N2CCN(c3ncnc4c3[nH]c3ccccc34)CC2C)c1 (stereo not drawn)	x	x	75.8*	x	-5.0	60.8*	19.3*	84.0*
Cc1nc2ccccn2c1C(=O)NNS(=O)(=O)c1ccc(C(C)(C)C)cc1	13.3	22.0	45.9*	13.5	-10.0	3.5	2.9	33.5
CCCCNS(=O)(=O)/C=C/c1cc(C)ccc1CNC(=O)OC(C)(C)C	x	x	0.5	x	x	19.3	x	x
CCOC(=O)CCP(=O)(O)C(O)c1ccc(OC)cc1 (stereo not drawn)	-4.9	12.1	10.7	-9.7	10.0	-1.8	x	x
